From PubChem BioAssay (EPA / NIEHS)
The source made the active and inactive calls. The calls were made as follows: active = hit-call score of the fitted dose curve at least 0.9, where 1 is the maximum; inactive = score below 0.9.

Columns and labels:
[1] = ATG_GRE_CIS: Attagene CIS-FACTORIAL HepG2 Assay for human Glucocorticoid Response Elements (GRE) (AID 2282947); conditions: HepG2 GRE cis-reporter, Attagene multiplex mRNA; actives raise or lower the signal
How it was run: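 Reporter transcripts read by RT-PCR with capillary electrophoresis fluorescence after a 24 h chemical exposure of HepG2 cells transiently transfected with multiple cis-element reporter units. Gain or loss fitted against DMSO.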

[2] = ATG_ISRE_CIS: Attagene CIS-FACTORIAL HepG2 Assay for human Interferon Regulatory Factor 1 (IRF1) binding to an Interferon-Stimulated Response Element (ISRE) (AID 2282948); conditions: HepG2 ISRE cis-reporter (Attagene), mRNA transcription readout; actives raise or lower the signal
How it was run: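 Endogenous transcription factor activity read as reporter transcript abundance via RT-PCR and capillary electrophoresis. HepG2 cells transiently transfected, 24 h chemical exposure. Gain or loss fitted against DMSO baseline.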

[3] = ATG_M_32_CIS: Attagene CIS-FACTORIAL HepG2 Assay for M32 Transcription Factor (Internal Marker) (AID 2282949); conditions: HepG2 Attagene cis-factorial M32 reporter, mRNA; actives raise or lower the signal;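 also: background control marker of the multiplexed CIS panel rather than a real target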
How it was run: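 HepG2 human liver cells transiently transfected with cis-promoter-driven multiple reporter transcription units, dosed 24 h. Reporter mRNA quantified by RT-PCR, FAM-labelled primer extension, HpaI digest and capillary electrophoresis; bidirectional fit versus DMSO baseline.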

[4] = ATG_M_06_CIS: Attagene CIS-FACTORIAL HepG2 Assay for M06 Transcription Factor (Internal Marker) (AID 2282950); conditions: HepG2 Attagene CIS-FACTORIAL M06 internal marker reporter; actives raise or lower the signal
How it was run: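 Terse: HepG2, transient MRTU transfection (FuGene 6), 24 h dosing; total RNA, oligo(dT) RT, PCR, FAM label, HpaI cut, capillary electrophoresis; bidirectional fit vs DMSO baseline; background-control endpoint.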

[5] = target: Hypoxia-inducible factor 1-alpha (Homo sapiens) (UniProt Q16665); test: ATG_HIF1a_CIS: Attagene CIS-FACTORIAL HepG2 Assay for human Hypoxia Inducible Factor 1 (HIF1A) (AID 2282951); conditions: HepG2 Attagene cis-factorial HIF1a reporter transcription; actives raise or lower the signal
How it was run: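 After 24 h chemical exposure of reporter-transfected HepG2 cells, reporter cDNA was PCR-amplified, labelled by 6-FAM primer extension (2 min 95 C, 20 s 68 C, 10 min 72 C), HpaI-cut (2 h, 37 C) and analysed by CE.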

[6] = target: Hepatocyte nuclear factor 6 (Homo sapiens) (UniProt Q9UBC0); test: ATG_HNF6_CIS: Attagene CIS-FACTORIAL HepG2 Assay for human Hepatocyte Nuclear Factor 6 (HNF6) (AID 2282952); conditions: HepG2 Attagene cis-factorial HNF6 reporter transcription; actives raise or lower the signal
How it was run: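 Endogenous factor activity read in transiently transfected HepG2 via promoter-regulated reporter transcripts. RNA harvested 24 h post-dosing, reverse-transcribed, PCR-amplified, FAM-labelled, HpaI-digested and resolved by capillary electrophoresis; fitted in both directions against DMSO.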

[7] = target: Heat shock factor protein 1 (Homo sapiens) (UniProt Q00613); test: ATG_HSE_CIS: Attagene CIS-FACTORIAL HepG2 Assay for human Heat Shock Transcription Factor 1 (HSE) (AID 2282953); conditions: HepG2 HSE cis-reporter, Attagene RNA transcription; actives raise or lower the signal
How it was run: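 Read-out: fluorescence of reporter-specific RT-PCR fragments separated by capillary electrophoresis. HepG2 carrying transfected cis-element reporter units; 24 h dosing; activity fitted in both directions relative to DMSO baseline.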

[8] = target: Paired box protein Pax-6 (Homo sapiens) (UniProt P26367); test: ATG_Pax6_CIS: Attagene CIS-FACTORIAL HepG2 Assay for human Paired Box 6 (PAX6) (AID 2282956); conditions: HepG2 CIS-FACTORIAL PAX6 reporter transcription, RNA readout; actives raise or lower the signal
How it was run: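 Read-out is reporter transcript level, measured by RT-PCR with fluorescent primer extension and capillary electrophoresis after 24 h dosing of transfected HepG2 cells. Activity in either direction fitted relative to DMSO control.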

[9] = ATG_PXRE_CIS: Attagene CIS-FACTORIAL HepG2 Assay for human Pregnane X Receptor Element (PXRE) (AID 2282957); conditions: HepG2 Attagene CIS-FACTORIAL PXRE reporter, mRNA; actives raise or lower the signal
How it was run: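 Reporter transcripts under endogenous PXR-responsive cis-regulation quantified from total RNA of transfected HepG2 cells 24 h post-dosing, via RT-PCR with fluorescent primer extension and capillary electrophoresis. Gain or loss of signal fitted against DMSO baseline.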

[10] = ATG_PPRE_CIS: Attagene CIS-FACTORIAL HepG2 Assay for human Peroxisome Proliferator-activated Response Element (PPRE) (AID 2282958); conditions: HepG2 PPRE cis-element reporter, Attagene transcription factor profiling; actives raise or lower the signal
How it was run: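 PPRE activity in HepG2: transient cis-reporter transfection, 24 h compound incubation, reporter mRNA by RT-PCR and CE fluorescence; gain/loss fitted against DMSO.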

[11] = ATG_RORE_CIS: Attagene CIS-FACTORIAL HepG2 Assay for human RAR-related Orphan Receptor Element (RORE) (AID 2282959); conditions: HepG2 Attagene cis-factorial RORE reporter, mRNA; actives raise or lower the signal
How it was run: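 A 24-hour exposure of transfected HepG2 hepatoma cells precedes RNA isolation and reporter RT-PCR. Labeled products are digested with HpaI and resolved by capillary electrophoresis, with gain or loss of signal scored relative to DMSO.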

[12] = ATG_Sox_CIS: Attagene CIS-FACTORIAL HepG2 Assay for human SRY-box transcription factor (SOX) (AID 2282960); conditions: HepG2 Attagene cis-factorial SOX reporter, mRNA; actives raise or lower the signal
How it was run: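 HepG2, cis reporter units, 24 h exposure. Reporter mRNA: RT-PCR → FAM labelling → HpaI → CE fluorescence. Bidirectional fit vs DMSO.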

[13] = ATG_SREBP_CIS: Attagene CIS-FACTORIAL HepG2 Assay for human Sterol Regulatory Element Binding (SREBP) (AID 2282962); conditions: HepG2 Attagene cis-factorial SREBP reporter, mRNA; actives raise or lower the signal
How it was run: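 Endogenous SREBP activity read as cis-element-driven reporter transcript in transiently transfected HepG2, 24 h post-dosing; quantified via RT-PCR plus capillary electrophoresis of fluorescent fragments. Gain or loss of signal fitted relative to DMSO baseline.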

[14] = target: Signal transducer and activator of transcription 3 (Homo sapiens) (UniProt P40763); test: ATG_STAT3_CIS: Attagene CIS-FACTORIAL HepG2 Assay for human Signal Transducer and Activator of Transcription 3 (STAT3) (AID 2282963); conditions: HepG2, Attagene cis-factorial STAT3 reporter transcription; actives raise or lower the signal
How it was run: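 Readout is reporter transcript quantified by RT-PCR and capillary electrophoresis, with 6-FAM primer extension and HpaI digestion. Total RNA is taken 24 h after dosing transiently transfected HepG2 carrying cis-regulated reporter units. Bidirectional fit against DMSO.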

[15] = ATG_TA_CIS: Attagene CIS-FACTORIAL HepG2 Assay for human TA Basal Promoter (AID 2282964); conditions: HepG2 Attagene CIS-factorial TA basal promoter reporter; actives raise or lower the signal
How it was run: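 Transfected HepG2, 24 h compound exposure; RNA → RT-PCR → FAM primer extension → HpaI cut → CE fluorescence. Gain/loss-of-signal fitted against DMSO negative control. Background-control readout.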

[16] = ATG_TCF_b_cat_CIS: Attagene CIS-FACTORIAL HepG2 Assay for human T-Cell-Factor with beta-catenin (TCF/b-cat) (AID 2282965); conditions: HepG2 TCF/beta-catenin cis-reporter transcription, actives raise or lower the signal
How it was run: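 Endogenous TCF/LEF activity read as reporter transcript level via RT-PCR and capillary electrophoresis fluorescence in transfected HepG2, 24 h exposure; gain or loss of signal fitted against DMSO controls.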

[17] = ATG_MRE_CIS: Attagene CIS-FACTORIAL HepG2 Assay for human Metal Responsive Element (MRE) (AID 2282954); conditions: HepG2 MRE cis-reporter transcription, Attagene multiplex; actives raise or lower the signal
How it was run: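 Endogenous MRE-dependent transcription read as reporter mRNA in transiently transfected human HepG2 cells at 24 h. RNA reverse-transcribed, PCR-amplified, labelled and resolved by capillary electrophoresis; gain or loss relative to DMSO.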

[18] = target: Transcription factor Sp1 (Homo sapiens) (UniProt P08047); test: ATG_Sp1_CIS: Attagene CIS-FACTORIAL HepG2 Assay for human Specificity Protein 1 (Sp1) (AID 2282961); conditions: HepG2 Sp1 cis-reporter transcription, actives raise or lower the signal
How it was run: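 Liver-derived HepG2 cells, cis-element reporter library, 24 h treatment; RNA isolated, cDNA amplified with reporter-specific primers, FAM-labeled fragments sized on capillary analyzer. DMSO baseline, bidirectional curve fit.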

[19] = ATG_PBREM_CIS: Attagene CIS-FACTORIAL HepG2 Assay for human Phenobarbital-responsive Enhancer Module (PBREM) (AID 2282955); conditions: HepG2 PBREM cis-reporter, Attagene multiplexed transcription; actives raise or lower the signal
How it was run: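 Measures endogenous factor action on a phenobarbital-responsive enhancer module. HepG2 transiently carrying cis reporters, 24 h treatment, mRNA read-out by RT-PCR plus capillary electrophoresis.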

Measured: AC50

Heat shock factor protein 1 (Homo sapiens), sequence (Q00613 whole entry, looked up, the tested form may be a part): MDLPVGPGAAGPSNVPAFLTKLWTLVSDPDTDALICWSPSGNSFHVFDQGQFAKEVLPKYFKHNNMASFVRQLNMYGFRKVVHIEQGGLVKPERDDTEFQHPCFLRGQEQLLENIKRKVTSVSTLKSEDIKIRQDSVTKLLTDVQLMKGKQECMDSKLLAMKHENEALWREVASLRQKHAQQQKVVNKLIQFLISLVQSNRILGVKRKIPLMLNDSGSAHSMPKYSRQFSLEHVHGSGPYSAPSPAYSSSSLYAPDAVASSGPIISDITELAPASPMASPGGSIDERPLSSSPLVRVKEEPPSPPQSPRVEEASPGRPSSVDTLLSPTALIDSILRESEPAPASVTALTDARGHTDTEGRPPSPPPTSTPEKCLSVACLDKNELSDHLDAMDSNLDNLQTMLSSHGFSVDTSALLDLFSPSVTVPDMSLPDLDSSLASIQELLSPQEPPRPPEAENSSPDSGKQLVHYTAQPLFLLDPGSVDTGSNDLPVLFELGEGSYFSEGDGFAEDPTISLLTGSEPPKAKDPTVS
Paired box protein Pax-6 (Homo sapiens), sequence (P26367 whole entry, looked up): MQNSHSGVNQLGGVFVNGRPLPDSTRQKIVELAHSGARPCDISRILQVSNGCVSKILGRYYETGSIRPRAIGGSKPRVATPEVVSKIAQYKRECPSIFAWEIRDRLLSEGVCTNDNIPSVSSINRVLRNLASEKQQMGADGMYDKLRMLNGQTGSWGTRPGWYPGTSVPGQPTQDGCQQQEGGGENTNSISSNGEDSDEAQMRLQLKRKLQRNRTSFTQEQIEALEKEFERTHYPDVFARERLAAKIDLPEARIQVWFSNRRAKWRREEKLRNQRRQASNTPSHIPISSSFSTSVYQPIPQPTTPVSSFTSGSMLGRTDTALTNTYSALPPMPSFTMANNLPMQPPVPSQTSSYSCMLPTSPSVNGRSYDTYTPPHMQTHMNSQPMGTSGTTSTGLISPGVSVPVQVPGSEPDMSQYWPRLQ
Hepatocyte nuclear factor 6 (Homo sapiens), sequence (Q9UBC0 whole entry, looked up): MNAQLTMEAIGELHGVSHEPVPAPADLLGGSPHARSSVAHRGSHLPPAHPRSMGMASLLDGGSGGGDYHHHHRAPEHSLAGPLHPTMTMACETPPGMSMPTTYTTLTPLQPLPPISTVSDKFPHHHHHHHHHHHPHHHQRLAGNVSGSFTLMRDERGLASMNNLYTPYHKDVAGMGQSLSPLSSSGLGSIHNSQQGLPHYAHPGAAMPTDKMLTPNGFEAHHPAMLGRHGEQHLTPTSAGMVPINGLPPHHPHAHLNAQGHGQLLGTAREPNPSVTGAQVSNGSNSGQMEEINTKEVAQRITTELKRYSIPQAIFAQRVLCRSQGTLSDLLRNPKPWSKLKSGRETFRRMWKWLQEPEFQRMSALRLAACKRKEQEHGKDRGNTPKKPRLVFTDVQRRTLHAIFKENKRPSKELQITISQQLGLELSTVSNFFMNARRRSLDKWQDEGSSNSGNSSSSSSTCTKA
Hypoxia-inducible factor 1-alpha (Homo sapiens), sequence (Q16665 whole entry, looked up): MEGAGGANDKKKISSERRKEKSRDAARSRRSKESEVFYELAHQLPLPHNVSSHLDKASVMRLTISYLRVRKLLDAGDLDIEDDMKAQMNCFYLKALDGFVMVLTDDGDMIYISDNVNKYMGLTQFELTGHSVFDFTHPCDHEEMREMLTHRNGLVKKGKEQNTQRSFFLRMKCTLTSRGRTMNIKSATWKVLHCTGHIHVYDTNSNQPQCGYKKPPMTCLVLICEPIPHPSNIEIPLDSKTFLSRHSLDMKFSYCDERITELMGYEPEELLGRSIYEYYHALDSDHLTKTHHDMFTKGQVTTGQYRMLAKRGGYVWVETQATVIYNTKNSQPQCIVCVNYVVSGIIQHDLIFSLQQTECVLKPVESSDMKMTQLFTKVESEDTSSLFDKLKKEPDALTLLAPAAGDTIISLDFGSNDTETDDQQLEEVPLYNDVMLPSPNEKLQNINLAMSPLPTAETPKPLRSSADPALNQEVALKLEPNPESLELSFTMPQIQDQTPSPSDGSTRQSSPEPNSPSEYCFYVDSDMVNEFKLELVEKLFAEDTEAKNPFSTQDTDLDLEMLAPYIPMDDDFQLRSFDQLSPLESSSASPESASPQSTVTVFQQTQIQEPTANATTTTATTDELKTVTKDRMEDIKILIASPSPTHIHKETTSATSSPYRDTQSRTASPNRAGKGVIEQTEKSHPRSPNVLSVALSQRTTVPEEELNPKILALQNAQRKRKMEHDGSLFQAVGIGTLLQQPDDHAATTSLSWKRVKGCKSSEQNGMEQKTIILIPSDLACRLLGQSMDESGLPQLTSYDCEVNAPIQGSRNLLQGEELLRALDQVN
Signal transducer and activator of transcription 3 (Homo sapiens), sequence (P40763 whole entry, looked up): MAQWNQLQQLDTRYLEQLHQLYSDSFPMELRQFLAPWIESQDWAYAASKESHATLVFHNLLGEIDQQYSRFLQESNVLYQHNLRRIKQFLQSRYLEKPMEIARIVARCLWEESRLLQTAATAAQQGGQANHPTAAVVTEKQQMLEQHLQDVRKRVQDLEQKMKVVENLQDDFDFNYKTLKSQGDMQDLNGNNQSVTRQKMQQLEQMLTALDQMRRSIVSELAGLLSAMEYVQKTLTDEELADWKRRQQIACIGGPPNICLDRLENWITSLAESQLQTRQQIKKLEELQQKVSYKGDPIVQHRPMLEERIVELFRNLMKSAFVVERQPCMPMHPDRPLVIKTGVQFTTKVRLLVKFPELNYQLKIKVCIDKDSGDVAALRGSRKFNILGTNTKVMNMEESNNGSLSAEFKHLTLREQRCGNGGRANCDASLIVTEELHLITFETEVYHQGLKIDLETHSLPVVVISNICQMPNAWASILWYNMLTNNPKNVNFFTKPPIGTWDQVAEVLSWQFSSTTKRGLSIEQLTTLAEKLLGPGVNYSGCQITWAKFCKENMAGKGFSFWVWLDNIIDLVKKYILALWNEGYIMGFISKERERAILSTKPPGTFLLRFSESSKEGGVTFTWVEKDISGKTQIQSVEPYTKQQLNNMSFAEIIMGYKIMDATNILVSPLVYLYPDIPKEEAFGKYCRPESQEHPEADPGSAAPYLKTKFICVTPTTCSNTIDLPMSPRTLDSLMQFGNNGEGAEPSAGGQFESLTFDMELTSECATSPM
Transcription factor Sp1 (Homo sapiens), sequence (P08047 whole entry, looked up, the tested form may be a part): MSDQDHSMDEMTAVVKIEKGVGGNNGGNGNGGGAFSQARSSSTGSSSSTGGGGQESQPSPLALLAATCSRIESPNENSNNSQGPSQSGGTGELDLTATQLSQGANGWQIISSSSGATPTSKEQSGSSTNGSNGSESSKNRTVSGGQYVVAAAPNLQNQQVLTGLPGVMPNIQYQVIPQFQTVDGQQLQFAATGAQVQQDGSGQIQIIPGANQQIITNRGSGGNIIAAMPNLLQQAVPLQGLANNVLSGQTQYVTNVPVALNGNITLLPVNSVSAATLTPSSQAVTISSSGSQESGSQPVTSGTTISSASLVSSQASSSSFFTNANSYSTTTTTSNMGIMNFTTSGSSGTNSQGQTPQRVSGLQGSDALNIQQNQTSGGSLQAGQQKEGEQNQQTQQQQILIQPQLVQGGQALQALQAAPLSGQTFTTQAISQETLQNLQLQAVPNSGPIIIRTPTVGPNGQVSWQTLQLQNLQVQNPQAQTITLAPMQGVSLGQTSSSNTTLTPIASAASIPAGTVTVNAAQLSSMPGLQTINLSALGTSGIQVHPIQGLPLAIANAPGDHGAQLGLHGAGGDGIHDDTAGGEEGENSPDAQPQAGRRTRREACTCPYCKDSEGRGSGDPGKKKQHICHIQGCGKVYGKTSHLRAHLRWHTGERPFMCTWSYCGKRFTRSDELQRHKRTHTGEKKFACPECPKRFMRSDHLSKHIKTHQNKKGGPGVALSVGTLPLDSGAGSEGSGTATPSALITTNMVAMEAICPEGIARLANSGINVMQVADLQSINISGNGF

Clc1nc(Cl)nc(Cl)n1
active: [7] 144 µM | [9] 34.9 µM
not listed: [17] | [18] | [19]
inactive: all other assays above

O=CC=O
active: [9] 4.55 µM
not listed: [19]
inactive: all other assays above

Cc1cc(=O)[nH]o1
not listed: [9] | [12] | [18] | [19]
inactive: all other assays above

CC(=O)C=C(C)C
not listed: [10] | [12] | [18]
inactive: all other assays above

Cl/C=C/Cl
not listed: [10] | [16] | [19]
inactive: all other assays above

O=C(NCO)NCO
not listed: [9] | [17]
inactive: all other assays above

C[C@]12CC[C@H](O)CC1=CC[C@@H]1[C@@H]2CC[C@]2(C)C(=O)CC[C@@H]12
active: [9] 27.3 µM
not listed: [5] | [12] | [15] | [19]
inactive: all other assays above

CCCCCCCCc1ccc(O)cc1
not listed: [9] | [16]
inactive: all other assays above

COP(=S)(OC)Oc1cc(Cl)c(Cl)cc1Cl
active: [9] 26.7 µM | [10] 26.6 µM
not listed: [11]
inactive: all other assays above

COc1ccc(C=O)cc1
not listed: [15]
inactive: all other assays above

CCOP(=O)(CN(CCO)CCO)OCC
not listed: [18] | [19]
inactive: all other assays above

O=C/C=C/c1ccccc1
active: [9] 9.96 µM
not listed: [12] | [17] | [19]
inactive: all other assays above

COC(=O)c1sccc1S(=O)(=O)NC(=O)Nc1nc(C)nc(OC)n1
not listed: [9] | [11] | [15] | [17] | [19]
inactive: all other assays above

CC(=O)C(Cl)C(=O)N(C)C (stereo not drawn)
active: [17] 100 µM
not listed: [3] | [19]
inactive: all other assays above

COC(=O)Cc1ccccc1
not listed: [15]
inactive: all other assays above
